Activity calls are given as the source filed them. The calls were made as follows: active = hit-call score of the fitted dose curve at least 0.9, where 1 is the maximum; inactive = score below 0.9.
Experiment: Tanguay_ZF_120hpf_TCHR: Oregon State University Tanguay Lab 120 Hour Post-fertilization zebrafish Assay for Touch Responsive (AID 2284403)
How it was run: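 Binary touch-response calls are made at 120 hpf in 5D wild-type zebrafish larvae. These larvae were dechorionated with pronase and exposed singly from 6 hpf in sealed, dark plates at 28 °C with 0.64% DMSO final; dead embryos are excluded.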
For `CN(CCO)S(=O)(=O)C(F)(F)C(F)(F)C(F)(F)C(F)(F)C(F)(F)C(F)(F)C(F)(F)C(F)(F)F`, the AC50 was 29.6 µM (active).
In the case of `O=P(O)(O)CCC(F)(F)C(F)(F)C(F)(F)C(F)(F)C(F)(F)C(F)(F)C(F)(F)C(F)(F)F`, the outcome is reported as “inactive”.
With `O=C(O)C(F)(F)OC(F)(F)C(F)(F)OC(F)(F)C(F)(F)OC(F)(F)C(F)(F)C(F)(F)C(F)(F)F` the outcome was “inactive”.
In the case of `OCC(F)(F)C(F)(F)C(F)(F)C(F)(F)C(F)(F)C(F)(F)C(F)(F)C(F)(F)C(F)(F)C(F)(F)C(F)(F)F`, the outcome is reported as “inactive”.
For `C=CC(=O)OCCC(F)(F)C(F)(F)C(F)(F)C(F)(F)C(F)(F)C(F)(F)C(F)(F)C(F)(F)F`, the outcome was “inactive”.
For `O=C(O)CCC(F)(F)C(F)(F)C(F)(F)C(F)(F)C(F)(F)F`, the outcome was “inactive”.
In the case of `O=C(CC(=O)C(F)(F)C(F)(F)C(F)(F)F)c1cccs1`, the outcome is reported as “inactive”.
With `O=P(O)(O)CCC(F)(F)C(F)(F)C(F)(F)C(F)(F)C(F)(F)C(F)(F)F` the outcome was “inactive”.

Experiment: Tanguay_ZF_120hpf_ANY: Oregon State University Tanguay Lab 120 Hour Post-fertilization zebrafish Assay for Any Mortality and Malformation (AID 2284404)
How it was run: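 Dechorionated Tropical 5D wild-type embryos, one per well from 6 hpf, static exposure in sealed, dark plates at 28C until 120 hpf, 0.64% DMSO final. Brightfield scoring of mortality and malformations as binary presence/absence, pooling 13 morphology endpoints.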
For `CN(CCO)S(=O)(=O)C(F)(F)C(F)(F)C(F)(F)C(F)(F)C(F)(F)C(F)(F)C(F)(F)C(F)(F)F`, the AC50 was 28.9 µM (active).
In the case of `O=P(O)(O)CCC(F)(F)C(F)(F)C(F)(F)C(F)(F)C(F)(F)C(F)(F)C(F)(F)C(F)(F)F`, the outcome is reported as “inactive”.
For `O=C(O)C(F)(F)OC(F)(F)C(F)(F)OC(F)(F)C(F)(F)OC(F)(F)C(F)(F)C(F)(F)C(F)(F)F`, the AC50 was 34.4 µM (active).
In the case of `OCC(F)(F)C(F)(F)C(F)(F)C(F)(F)C(F)(F)C(F)(F)C(F)(F)C(F)(F)C(F)(F)C(F)(F)C(F)(F)F`, the outcome is reported as “inactive”.
With `C=CC(=O)OCCC(F)(F)C(F)(F)C(F)(F)C(F)(F)C(F)(F)C(F)(F)C(F)(F)C(F)(F)F` the outcome was “inactive”.
For `O=C(O)CCC(F)(F)C(F)(F)C(F)(F)C(F)(F)C(F)(F)F`, the outcome was “inactive”.
In the case of `O=C(CC(=O)C(F)(F)C(F)(F)C(F)(F)F)c1cccs1`, the AC50 is reported as 67.7 µM (active).
For `O=P(O)(O)CCC(F)(F)C(F)(F)C(F)(F)C(F)(F)C(F)(F)C(F)(F)F`, the outcome was “inactive”.

Experiment: CCTE_Padilla_ZF_Score.Craniofacial: CCTE's 144 Hour Post-fertilization zebrafish Assay Score for Craniofacial Malformation, Padilla Lab (AID 2284405)
How it was run: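 Craniofacial defects were scored at 6 dpf by two blinded observers using stereomicroscopy. Exposure of wild-type embryos began at 6–8 hpf in sealed wells of 10% Hanks' solution at 26C, with chemical removed by rinsing at 5 dpf.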
For `O=CC(F)(F)C(F)(F)C(F)(F)F`, the outcome was “inactive”.
With `FC(OC(F)(F)C(F)(F)C(F)(F)F)C(F)(F)F` (centres undefined) the outcome was “inactive”.
With `COC(=O)C(F)(F)C(F)(F)C(F)(F)C(F)(F)C(F)(F)F` the outcome was “inactive”.
With `O=C(O)CCC(F)(F)C(F)(F)C(F)(F)C(F)(F)C(F)(F)C(F)(F)F` the outcome was “inactive”.
In the case of `C=CC(F)(F)C(F)(F)C(F)(F)C(F)(F)F`, the outcome is reported as “inactive”.
With `CN(CCO)S(=O)(=O)C(F)(F)C(F)(F)C(F)(F)C(F)(F)C(F)(F)C(F)(F)C(F)(F)C(F)(F)F` the outcome was “inactive”.
With `O=P(O)(O)CCC(F)(F)C(F)(F)C(F)(F)C(F)(F)C(F)(F)C(F)(F)C(F)(F)C(F)(F)F` the outcome was “inactive”.
In the case of `O=C(OC(=O)C(F)(F)C(F)(F)F)C(F)(F)C(F)(F)F`, the outcome is reported as “inactive”.
For `FC1(F)C=CC(F)(F)C1(F)F`, the outcome was “inactive”.
In the case of `O=C(O)C(F)(F)OC(F)(F)C(F)(F)OC(F)(F)C(F)(F)OC(F)(F)C(F)(F)C(F)(F)C(F)(F)F`, the outcome is reported as “inactive”.
In the case of `FC(F)(F)C1(F)C(F)(F)C(F)(F)C(F)(F)C(F)(C(F)(F)F)C1(F)F` (centres undefined), the outcome is reported as “inactive”.
In the case of `OCC(F)(F)C(F)(F)C(F)(F)C(F)(F)C(F)(F)C(F)(F)C(F)(F)C(F)(F)C(F)(F)C(F)(F)C(F)(F)F`, the outcome is reported as “inactive”.
For `O=CC(F)(F)C(F)(F)C(F)(F)C(F)F`, the outcome was “inactive”.
With `O=C(F)C(F)(F)C(F)(F)C(F)(F)C(=O)F` the outcome was “inactive”.
In the case of `O=C1OC(=O)C(F)(F)C1(F)F`, the outcome is reported as “inactive”.
In the case of `C=CC(=O)OCCC(F)(F)C(F)(F)C(F)(F)C(F)(F)C(F)(F)C(F)(F)C(F)(F)C(F)(F)F`, the outcome is reported as “inactive”.
For `NC(C(F)(F)F)C(F)(F)F`, the outcome was “inactive”.
For `O=C(O)CCC(F)(F)C(F)(F)C(F)(F)C(F)(F)C(F)(F)F`, the outcome was “inactive”.
With `FC(F)=C(F)C(F)(F)C(F)(F)C(F)(F)C(F)F` the outcome was “inactive”.
For `FCOC(C(F)(F)F)C(F)(F)F`, the outcome was “inactive”.
For `FC(F)(F)N1C(F)(F)C(F)(F)OC(F)(F)C1(F)F`, the outcome was “inactive”.
With `FC(F)(F)C1(F)C(F)(F)C(F)(F)C(F)(F)C1(F)F` the outcome was “inactive”.
With `O=C(CC(=O)C(F)(F)C(F)(F)C(F)(F)F)c1cccs1` the outcome was “inactive”.
In the case of `O=P(O)(O)CCC(F)(F)C(F)(F)C(F)(F)C(F)(F)C(F)(F)C(F)(F)F`, the outcome is reported as “inactive”.

Experiment: CCTE_Padilla_ZF_Score.Edema: CCTE's 144 Hour Post-fertilization zebrafish Assay Score for Edema Malformation, Padilla Lab (AID 2284406)
How it was run: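 Edema scored at 6 dpf by two blinded observers under a stereo microscope, in single outbred wild-type larvae exposed from 6-8 hpf in sealed wells (Hanks', 26C, 14:10 h light) and chemical-free after a 5 dpf rinse.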
For `O=CC(F)(F)C(F)(F)C(F)(F)F`, the outcome was “inactive”.
With `FC(OC(F)(F)C(F)(F)C(F)(F)F)C(F)(F)F` (centres undefined) the outcome was “inactive”.
For `COC(=O)C(F)(F)C(F)(F)C(F)(F)C(F)(F)C(F)(F)F`, the outcome was “inactive”.
For `O=C(O)CCC(F)(F)C(F)(F)C(F)(F)C(F)(F)C(F)(F)C(F)(F)F`, the outcome was “inactive”.
With `C=CC(F)(F)C(F)(F)C(F)(F)C(F)(F)F` the outcome was “inactive”.
With `CN(CCO)S(=O)(=O)C(F)(F)C(F)(F)C(F)(F)C(F)(F)C(F)(F)C(F)(F)C(F)(F)C(F)(F)F` the outcome was “inactive”.
With `O=P(O)(O)CCC(F)(F)C(F)(F)C(F)(F)C(F)(F)C(F)(F)C(F)(F)C(F)(F)C(F)(F)F` the AC50 was 1.69 µM (active).
With `O=C(OC(=O)C(F)(F)C(F)(F)F)C(F)(F)C(F)(F)F` the outcome was “inactive”.
In the case of `FC1(F)C=CC(F)(F)C1(F)F`, the outcome is reported as “inactive”.
With `O=C(O)C(F)(F)OC(F)(F)C(F)(F)OC(F)(F)C(F)(F)OC(F)(F)C(F)(F)C(F)(F)C(F)(F)F` the AC50 was 3.21 µM (active).
In the case of `FC(F)(F)C1(F)C(F)(F)C(F)(F)C(F)(F)C(F)(C(F)(F)F)C1(F)F` (centres undefined), the outcome is reported as “inactive”.
With `OCC(F)(F)C(F)(F)C(F)(F)C(F)(F)C(F)(F)C(F)(F)C(F)(F)C(F)(F)C(F)(F)C(F)(F)C(F)(F)F` the outcome was “inactive”.
With `O=CC(F)(F)C(F)(F)C(F)(F)C(F)F` the outcome was “inactive”.
For `O=C(F)C(F)(F)C(F)(F)C(F)(F)C(=O)F`, the outcome was “inactive”.
With `O=C1OC(=O)C(F)(F)C1(F)F` the outcome was “inactive”.
In the case of `C=CC(=O)OCCC(F)(F)C(F)(F)C(F)(F)C(F)(F)C(F)(F)C(F)(F)C(F)(F)C(F)(F)F`, the outcome is reported as “inactive”.
In the case of `NC(C(F)(F)F)C(F)(F)F`, the outcome is reported as “inactive”.
In the case of `O=C(O)CCC(F)(F)C(F)(F)C(F)(F)C(F)(F)C(F)(F)F`, the AC50 is reported as 10.7 µM (active).
With `FC(F)=C(F)C(F)(F)C(F)(F)C(F)(F)C(F)F` the outcome was “inactive”.
In the case of `FCOC(C(F)(F)F)C(F)(F)F`, the outcome is reported as “inactive”.
In the case of `FC(F)(F)N1C(F)(F)C(F)(F)OC(F)(F)C1(F)F`, the outcome is reported as “inactive”.
For `FC(F)(F)C1(F)C(F)(F)C(F)(F)C(F)(F)C1(F)F`, the outcome was “inactive”.
In the case of `O=C(CC(=O)C(F)(F)C(F)(F)C(F)(F)F)c1cccs1`, the outcome is reported as “inactive”.
With `O=P(O)(O)CCC(F)(F)C(F)(F)C(F)(F)C(F)(F)C(F)(F)C(F)(F)F` the AC50 was 23.9 µM (active).

From PubChem BioAssay (EPA / NIEHS)
